POLK inh: qHTS for Inhibitors of Polymerase Kappa; purified Pol kappa, fluorescent DNA synthesis assay, 10 min; Potency, µM (doses to about 107 µM), usual class: inhibitors; 400,000 compounds, 0.53% hits; AID 588579, 2011
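10 nM Pol kappa preincubated 15 min at room temperature with compounds, then reaction started with substrate at 50 nM final. Fluorescence read kinetically at 0 and 10 min; buffer-only wells served as negative control.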
PI5P4Ka inh: qHTS for Inhibitors of phosphatidylinositol 5-phosphate 4-kinase (PI5P4K). 330,000 compounds, 1.2% hits. max response, %. AID 652105, 2013. PI5P4Kalpha enzyme, ADP-Glo luminescence, 60 min; hits give low values; active = max response of -50% or lower; inconclusive = between -30% and -50%; inactive = -30% or higher; also: value at the top dose of about 77 µM
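Enzyme plus substrate dispensed, test compounds pinned in, then ATP (5 microM final) added. After 60 min at RT, ADP-Glo reagent 1 for 45 min and reagent 2 for 30 min preceded luminescence imaging.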
Pol iota inh: qHTS for Inhibitors of Polymerase Iota; 390,000 compounds, 1% hits; DNA polymerase iota (Homo sapiens), Q9UNA4; AID 588590, 2011; Potency, µM (doses to about 115 µM), most hits filed as inhibitors; Pol iota fluorescent replication assay, 10 min
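Pol iota at 10 nM preincubated 15 min with compounds at room temperature; reaction started with fluorescent substrate, 50 nM final. Fluorescence read kinetically at 0 and 10 min; buffer-only wells as negative control.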
Pol eta inh: qHTS for Inhibitors of Polymerase Eta; DNA polymerase eta (Homo sapiens), Q9Y253; 390,000 compounds, 1.2% hits; recombinant Pol eta, fluorescent DNA replication assay; Potency, µM (highest dose often 114 µM), actives largely listed as inhibitors; AID 588591, 2011
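Pol eta at 10 nM preincubated with compounds 15 min at room temperature; reaction started with fluorescent substrate (50 nM final) and read kinetically at 0 and 10 min.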
POLB inh: qHTS Assay for Inhibitors of DNA Polymerase Beta. Potency, µM (titrated, usually from 114 µM), most hits filed as inhibitors. 340,000 compounds, 1.3% hits. AID 485314, 2010. Pol beta primer extension/strand displacement, fluorescence kinetic
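Preincubation: enzyme (10 nM) with compound, 15 min, RT. Reaction: substrate added to 50 nM final. Reads: 0 and 10 min. Analysis: normalized, Hill fit.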
WRN inhibitor: qHTS for Inhibitors of WRN Helicase; Potency, µM (top dose mostly 114 µM), most hits filed as inhibitors; 360,000 compounds, 0.46% hits; WRN helicase unwinding, fluorescent forked duplex, kinetic; AID 651768, 2012; also: nearly all actives have a fitted effect of over 55% in size
Target sequence (Q14191 whole entry, looked up): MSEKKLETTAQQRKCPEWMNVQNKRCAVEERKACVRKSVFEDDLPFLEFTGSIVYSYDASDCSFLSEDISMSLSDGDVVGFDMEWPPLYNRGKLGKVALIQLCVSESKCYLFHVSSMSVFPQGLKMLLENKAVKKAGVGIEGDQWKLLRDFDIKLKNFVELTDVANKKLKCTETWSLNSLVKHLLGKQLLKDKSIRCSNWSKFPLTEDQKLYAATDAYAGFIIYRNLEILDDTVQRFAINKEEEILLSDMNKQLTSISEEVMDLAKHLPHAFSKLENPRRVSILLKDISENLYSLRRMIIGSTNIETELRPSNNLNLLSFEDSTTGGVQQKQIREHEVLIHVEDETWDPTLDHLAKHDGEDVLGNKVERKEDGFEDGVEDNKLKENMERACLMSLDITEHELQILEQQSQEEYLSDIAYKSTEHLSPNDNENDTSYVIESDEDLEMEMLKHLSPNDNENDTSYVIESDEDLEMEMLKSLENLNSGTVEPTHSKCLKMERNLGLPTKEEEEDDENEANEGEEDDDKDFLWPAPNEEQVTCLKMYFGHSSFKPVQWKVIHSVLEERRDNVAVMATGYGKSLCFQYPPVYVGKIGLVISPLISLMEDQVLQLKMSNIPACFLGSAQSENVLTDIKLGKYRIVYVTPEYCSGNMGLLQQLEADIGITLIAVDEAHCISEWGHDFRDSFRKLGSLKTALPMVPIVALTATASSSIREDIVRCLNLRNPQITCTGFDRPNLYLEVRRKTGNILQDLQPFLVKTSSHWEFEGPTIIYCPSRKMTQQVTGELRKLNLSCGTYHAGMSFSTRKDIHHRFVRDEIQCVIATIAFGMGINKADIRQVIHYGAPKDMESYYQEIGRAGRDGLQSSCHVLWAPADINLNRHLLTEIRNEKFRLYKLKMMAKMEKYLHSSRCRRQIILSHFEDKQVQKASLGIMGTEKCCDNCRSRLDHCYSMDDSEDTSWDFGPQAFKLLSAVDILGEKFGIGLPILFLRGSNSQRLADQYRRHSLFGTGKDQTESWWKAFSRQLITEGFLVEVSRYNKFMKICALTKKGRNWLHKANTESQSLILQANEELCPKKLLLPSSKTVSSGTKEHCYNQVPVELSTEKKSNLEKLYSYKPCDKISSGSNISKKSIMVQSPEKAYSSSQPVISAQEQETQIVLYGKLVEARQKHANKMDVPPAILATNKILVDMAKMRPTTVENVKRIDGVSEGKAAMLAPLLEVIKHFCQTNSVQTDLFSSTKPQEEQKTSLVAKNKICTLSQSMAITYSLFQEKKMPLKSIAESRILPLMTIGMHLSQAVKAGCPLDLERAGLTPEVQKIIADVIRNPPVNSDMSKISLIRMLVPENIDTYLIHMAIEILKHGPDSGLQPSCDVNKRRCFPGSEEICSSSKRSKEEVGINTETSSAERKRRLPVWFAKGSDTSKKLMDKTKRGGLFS
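Fluorescence dequenching readout, ex 525 nm/em 598 nm, kinetic mode: forked duplex DNA (100 nM final) with adjacent fluorophore and quencher unwound by WRN (20 nM final) with 2 mM ATP. Compound preincubation 15 min, room temperature.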
Of the large screens only hits and unclear results are named; the others gave an inactive call; ! = not active in a repeat. An excerpt weighted towards active compounds, which were near 2.8% of everything screened. Unless noted, calls follow the shape of the dose curve; as a rule, active = well fitted curve in the direction sought with a large enough effect; inconclusive = small, poorly fitted or top-dose-only effect, or another doubt; inactive = no such curve, though single readings can be large; an effect the other way counts as inactive or inconclusive.

O=C1NC(=S)S/C1=C1\Sc2ccccc2N1CCCS(=O)(=O)O	Pol iota inh inconclusive, Pol eta inh inconclusive
NC(=O)CC(c1ccccc1)c1ccc2c(c1)OCO2 (stereo unspecified)	none
O=C(CSc1nc(-c2ccccc2)nc2c1Cc1ccccc1O2)N1CCCCC1	none (no result: PI5P4Ka inh, WRN inhibitor)
O=C(O)c1ccccc1C(=O)c1ccc2c(c1)N(Cc1ccc(Cl)c(Cl)c1)C(=O)CO2	none
O=C(Nc1cccc2c(=O)[nH][nH]c(=O)c12)c1ccc([N+](=O)[O-])cc1	PI5P4Ka inh -65, WRN inhibitor inconclusive (no result: POLK inh, Pol iota inh, Pol eta inh, POLB inh)
Cc1ccc(N(CC(=O)NC2CCCCC2)C(=O)CCCC(=O)Nc2ccccn2)cc1	none
C[C@]1(CC/C(=C/CO)CO)[C@H](CO)CC[C@@]23COC(=O)C2=CCC[C@@H]31	none (no result: POLB inh)
Cc1cc(=O)oc2cc(OCC(=O)N/N=C/c3ccccc3[N+](=O)[O-])ccc12	POLK inh inconclusive, Pol iota inh 28µM, Pol eta inh inconclusive, POLB inh 32µM, WRN inhibitor inconclusive
COc1cc(CCNC2=CC(=O)c3ncccc3C2=O)ccc1O	Pol iota inh 28.2µM, Pol eta inh 15.8µM (no result: POLB inh)
COc1cccc2cc(C(=O)Oc3ccccc3)c(=O)oc12	Pol eta inh inconclusive, POLB inh 89µM
CCOC(=O)C1=C(Cc2ccc(Cl)cc2)C(=O)c2ccccc2C1=O	Pol iota inh 14µM, WRN inhibitor 35µM (no result: PI5P4Ka inh)
O=C(CSc1nnc(Cc2csc(Nc3cccc(Cl)c3)n2)o1)N1CCc2ccccc21	Pol iota inh 79µM, Pol eta inh inconclusive
O=C(CC1c2ccccc2Oc2ccccc21)Nc1ccccc1F	Pol iota inh 89µM
COC(=O)C1=C(C)N(CCCC(=O)O)C(=O)NC1c1ccc(Br)cc1 (stereo unspecified)	PI5P4Ka inh -99.1, Pol iota inh inconclusive
OCC[C@@H]1C[C@H](O)[C@@H](O)[C@]2(OCc3ccc4ccccc4c32)O1	none (no result: POLK inh, Pol iota inh, POLB inh)
CN=C1SC(CC(=O)NCCc2ccc(OC)c(OC)c2)C(=O)N1C (stereo unspecified)	POLK inh inconclusive, Pol iota inh inconclusive, Pol eta inh 56µM!
CS(=O)(=O)N1CCN(c2ccccc2[N+](=O)[O-])CC1	none
Cc1ccc(C(=O)CSc2nnc(-c3ccco3)n2C)cc1	PI5P4Ka inh -56, WRN inhibitor inconclusive
Cc1sc2nc(CN3CCCCC3)nc(Nc3ccc4c(c3)OCCO4)c2c1C	POLB inh 79µM
CCOC(=O)c1cc(-c2ccco2)nc2c1c(C)nn2-c1cccc(Cl)c1	Pol eta inh inconclusive, POLB inh 28µM
O=C(CSc1nnnn1C1CC1)Nc1ccc(S(=O)(=O)N2CCOCC2)cc1	none (no result: POLB inh)
CCSc1ncc(Cl)c(C(=O)Nc2sc(C(C)=O)c(C)c2C(=O)OC)n1	none (no result: PI5P4Ka inh, WRN inhibitor)
O=C(COC(=O)c1ccc(O)cc1O)N=c1sccn1Cc1ccccc1Cl	none (no result: POLB inh)
Cc1ccc(-c2cc(-c3ccc(Cl)cc3)c(C#N)c(N)n2)o1	PI5P4Ka inh -93
N#C/C(=C(/O)COC(=O)CCc1ccc(S(=O)(=O)N2CCOCC2)cc1)c1nc2ccccc2[nH]1	PI5P4Ka inh -51.6, Pol eta inh 14.1µM, POLB inh 35.5µM
O=C(COc1ccc2ccccc2c1)NNC(=O)Nc1ccc(F)cc1F	Pol iota inh inconclusive, POLB inh inconclusive
Cc1ccccc1NC(=O)NNC(=O)COc1ccc2ccccc2c1	Pol iota inh inconclusive, POLB inh 16µM, WRN inhibitor inconclusive

Screening data (PubChem BioAssay)
